# Reference: PMC7862700, “An all-to-all approach to the identification of sequence-specific readers for epigenetic DNA modifications on cytosine”
# Assays:
# Test in all cases: DAPPL (digital affinity profiling via proximity ligation, sequencing); 10 mM Tris-HCl pH 7.5, 50 mM NaCl, 1 mM DTT, 4% glycerol, room temperature, 30 min; GST-TFs on glutathione beads, 16-mer random dsDNA library, 0.1% formaldehyde crosslink after washing; high values mean tight binding
# Settings in all cases: protein: recombinant; tags: N-terminal GST; dsDNA, one strand shown
# [1] = molecular target: T1, FLI1 (Homo sapiens, UniProt Q01543 1-452)
# T1 sequence: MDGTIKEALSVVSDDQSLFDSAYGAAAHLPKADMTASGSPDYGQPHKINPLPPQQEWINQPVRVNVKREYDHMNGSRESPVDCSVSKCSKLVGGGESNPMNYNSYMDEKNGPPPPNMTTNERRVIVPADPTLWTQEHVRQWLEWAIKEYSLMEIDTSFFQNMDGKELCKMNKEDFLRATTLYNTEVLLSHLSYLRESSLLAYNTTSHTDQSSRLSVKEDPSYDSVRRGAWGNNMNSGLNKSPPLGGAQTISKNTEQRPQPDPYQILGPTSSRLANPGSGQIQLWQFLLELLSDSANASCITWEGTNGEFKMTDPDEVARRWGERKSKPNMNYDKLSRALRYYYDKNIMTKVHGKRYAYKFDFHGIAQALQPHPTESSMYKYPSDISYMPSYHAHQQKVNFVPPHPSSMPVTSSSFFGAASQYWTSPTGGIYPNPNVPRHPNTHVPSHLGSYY
# Outline: (§1)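 After expression in yeast as GST fusions, human transcription factors were bound to glutathione beads, DNA-barcoded and mixed with a tag-only sample. The pools were incubated with 200 nmole of a 16-mer random double-stranded DNA library in Tris/NaCl/DTT/glycerol buffer (30 min, room temperature), washed and crosslinked with 0.1% formaldehyde. Proximity ligation with BsaI/T4 ligase ran for 1 h at 37 °C, before PCR amplification and sequencing on an Illumina NextSeq500. Binding signal is a hexamer's read frequency for a factor divided by its frequency for the tag-only sample.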
# [2] = molecular target: T2, ELK1 (Homo sapiens, UniProt P19419 1-428)
# T2 sequence: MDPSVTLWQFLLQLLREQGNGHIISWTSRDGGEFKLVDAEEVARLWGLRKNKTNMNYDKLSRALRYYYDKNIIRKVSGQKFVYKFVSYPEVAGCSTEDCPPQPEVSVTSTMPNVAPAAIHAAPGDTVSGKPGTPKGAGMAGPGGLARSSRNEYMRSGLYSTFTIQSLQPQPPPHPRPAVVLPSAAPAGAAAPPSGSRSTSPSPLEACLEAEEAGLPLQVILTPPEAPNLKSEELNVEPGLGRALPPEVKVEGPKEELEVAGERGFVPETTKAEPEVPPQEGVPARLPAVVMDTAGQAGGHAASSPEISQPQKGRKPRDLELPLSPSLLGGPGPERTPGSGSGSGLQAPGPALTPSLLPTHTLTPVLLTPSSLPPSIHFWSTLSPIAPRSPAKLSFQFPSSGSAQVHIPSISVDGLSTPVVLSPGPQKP
# Outline: as §1
# [3] = molecular target: T3, GABPA (Homo sapiens, UniProt Q06546 1-454)
# T3 sequence: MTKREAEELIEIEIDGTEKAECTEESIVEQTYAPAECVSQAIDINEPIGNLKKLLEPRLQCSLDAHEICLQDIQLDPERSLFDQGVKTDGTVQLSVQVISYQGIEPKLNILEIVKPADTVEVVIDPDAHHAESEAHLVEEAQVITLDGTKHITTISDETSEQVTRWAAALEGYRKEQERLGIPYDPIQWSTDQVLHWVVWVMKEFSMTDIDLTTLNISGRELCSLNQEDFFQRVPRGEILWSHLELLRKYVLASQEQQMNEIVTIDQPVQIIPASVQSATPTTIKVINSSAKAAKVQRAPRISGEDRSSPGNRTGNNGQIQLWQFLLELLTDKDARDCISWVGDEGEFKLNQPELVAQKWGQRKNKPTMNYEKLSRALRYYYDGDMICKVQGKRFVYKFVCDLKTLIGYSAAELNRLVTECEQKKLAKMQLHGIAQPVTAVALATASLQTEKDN
# Outline: as §1
# [4] = molecular target: T4, ERG (Homo sapiens, UniProt P11308 1-479)
# T4 sequence: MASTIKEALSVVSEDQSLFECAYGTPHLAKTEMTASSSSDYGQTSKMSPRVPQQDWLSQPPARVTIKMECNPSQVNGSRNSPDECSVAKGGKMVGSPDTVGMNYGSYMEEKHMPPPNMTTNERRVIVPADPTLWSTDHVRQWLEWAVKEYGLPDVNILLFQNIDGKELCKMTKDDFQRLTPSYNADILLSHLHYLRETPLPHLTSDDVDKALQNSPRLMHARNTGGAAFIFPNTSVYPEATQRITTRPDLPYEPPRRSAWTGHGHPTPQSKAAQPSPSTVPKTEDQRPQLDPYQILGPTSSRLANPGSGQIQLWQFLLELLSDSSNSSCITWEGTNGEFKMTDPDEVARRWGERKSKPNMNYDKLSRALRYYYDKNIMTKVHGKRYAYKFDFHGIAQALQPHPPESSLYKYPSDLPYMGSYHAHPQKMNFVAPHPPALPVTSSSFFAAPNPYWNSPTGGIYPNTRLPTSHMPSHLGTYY
# Outline: as §1
# [5] = molecular target: ELF1 (Homo sapiens, UniProt P32519 1-619)
# Outline: as §1
# [6] = molecular target: T5, EHF (Homo sapiens, UniProt Q9NZC4 1-300)
# T5 sequence: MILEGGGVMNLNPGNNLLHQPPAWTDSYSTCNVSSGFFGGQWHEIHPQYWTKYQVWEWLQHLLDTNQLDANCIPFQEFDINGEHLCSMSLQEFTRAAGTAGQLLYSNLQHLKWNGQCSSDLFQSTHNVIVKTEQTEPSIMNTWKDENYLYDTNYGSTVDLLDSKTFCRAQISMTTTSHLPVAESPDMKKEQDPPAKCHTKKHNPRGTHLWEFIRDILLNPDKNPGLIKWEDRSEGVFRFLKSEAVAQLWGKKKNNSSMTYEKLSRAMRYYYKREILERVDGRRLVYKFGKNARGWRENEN
# Outline: as §1
# [7] = molecular target: SPI1 (Homo sapiens, UniProt P17947 1-270)
# Outline: as §1
# [8] = molecular target: SPIB (Homo sapiens, UniProt Q01892 1-262)
# Outline: as §1
# [9] = molecular target: T6, ELK3 (Homo sapiens, UniProt P41970 1-407)
# T6 sequence: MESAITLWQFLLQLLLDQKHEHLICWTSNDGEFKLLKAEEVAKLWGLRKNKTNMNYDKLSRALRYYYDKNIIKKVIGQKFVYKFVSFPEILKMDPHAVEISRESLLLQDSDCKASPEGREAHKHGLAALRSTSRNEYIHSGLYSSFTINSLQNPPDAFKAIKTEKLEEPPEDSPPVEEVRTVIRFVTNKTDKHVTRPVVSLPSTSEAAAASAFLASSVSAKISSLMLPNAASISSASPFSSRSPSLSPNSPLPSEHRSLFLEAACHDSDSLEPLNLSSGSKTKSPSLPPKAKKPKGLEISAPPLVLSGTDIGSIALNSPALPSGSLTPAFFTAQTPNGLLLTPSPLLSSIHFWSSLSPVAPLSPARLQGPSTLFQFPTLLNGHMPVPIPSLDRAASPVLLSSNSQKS
# Outline: as §1
# [10] = molecular target: T7, FEV (Homo sapiens, UniProt Q99581 1-238)
# T7 sequence: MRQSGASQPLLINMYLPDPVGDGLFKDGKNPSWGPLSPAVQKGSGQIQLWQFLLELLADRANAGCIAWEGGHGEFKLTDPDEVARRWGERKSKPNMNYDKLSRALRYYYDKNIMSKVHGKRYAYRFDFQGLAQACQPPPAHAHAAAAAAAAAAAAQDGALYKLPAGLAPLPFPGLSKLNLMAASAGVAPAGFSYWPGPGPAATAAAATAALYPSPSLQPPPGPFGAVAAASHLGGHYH
# Outline: as §1
# [11] = molecular target: ETV5 (Homo sapiens, UniProt P41161 1-510)
# Outline: as §1
# [12] = molecular target: T8, SPIC (Homo sapiens, UniProt Q8N5J4 1-248)
# T8 sequence: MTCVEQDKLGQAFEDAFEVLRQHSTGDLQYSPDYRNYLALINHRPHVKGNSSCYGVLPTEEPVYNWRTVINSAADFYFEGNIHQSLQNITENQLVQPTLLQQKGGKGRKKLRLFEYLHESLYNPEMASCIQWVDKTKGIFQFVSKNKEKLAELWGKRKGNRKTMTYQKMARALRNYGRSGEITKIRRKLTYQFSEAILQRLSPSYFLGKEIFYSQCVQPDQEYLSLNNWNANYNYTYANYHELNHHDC
# Outline: as §1
# [13] = molecular target: ELF4 (Homo sapiens, UniProt Q99607 1-663)
# Outline: as §1
# [14] = molecular target: T9, ELK4 (Homo sapiens, UniProt P28324-2 1-405)
# T9 sequence: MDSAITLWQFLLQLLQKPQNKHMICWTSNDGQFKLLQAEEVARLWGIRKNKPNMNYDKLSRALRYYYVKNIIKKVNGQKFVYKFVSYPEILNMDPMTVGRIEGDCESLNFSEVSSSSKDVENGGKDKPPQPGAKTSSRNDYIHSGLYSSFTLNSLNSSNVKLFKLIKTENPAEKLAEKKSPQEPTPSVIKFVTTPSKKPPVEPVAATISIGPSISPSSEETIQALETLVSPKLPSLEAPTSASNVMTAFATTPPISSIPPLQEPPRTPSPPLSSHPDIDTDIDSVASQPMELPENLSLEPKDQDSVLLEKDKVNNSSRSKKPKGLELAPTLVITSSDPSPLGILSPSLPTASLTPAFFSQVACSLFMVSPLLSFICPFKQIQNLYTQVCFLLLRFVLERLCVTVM
# Outline: as §1
# [15] = molecular target: T10, ETV2 (Homo sapiens, UniProt O00321 1-342)
# T10 sequence: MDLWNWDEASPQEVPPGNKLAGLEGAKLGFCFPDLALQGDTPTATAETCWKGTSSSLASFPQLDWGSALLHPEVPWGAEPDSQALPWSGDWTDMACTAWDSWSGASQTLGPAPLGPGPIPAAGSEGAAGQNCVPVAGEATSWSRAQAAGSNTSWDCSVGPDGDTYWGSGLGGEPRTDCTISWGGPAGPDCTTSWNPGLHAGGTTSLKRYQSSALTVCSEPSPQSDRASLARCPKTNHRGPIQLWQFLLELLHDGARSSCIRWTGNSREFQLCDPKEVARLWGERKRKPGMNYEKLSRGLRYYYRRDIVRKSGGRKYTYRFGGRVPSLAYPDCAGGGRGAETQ
# Outline: as §1
# [16] = molecular target: T11, ELF3 (Homo sapiens, UniProt P78545 1-371)
# T11 sequence: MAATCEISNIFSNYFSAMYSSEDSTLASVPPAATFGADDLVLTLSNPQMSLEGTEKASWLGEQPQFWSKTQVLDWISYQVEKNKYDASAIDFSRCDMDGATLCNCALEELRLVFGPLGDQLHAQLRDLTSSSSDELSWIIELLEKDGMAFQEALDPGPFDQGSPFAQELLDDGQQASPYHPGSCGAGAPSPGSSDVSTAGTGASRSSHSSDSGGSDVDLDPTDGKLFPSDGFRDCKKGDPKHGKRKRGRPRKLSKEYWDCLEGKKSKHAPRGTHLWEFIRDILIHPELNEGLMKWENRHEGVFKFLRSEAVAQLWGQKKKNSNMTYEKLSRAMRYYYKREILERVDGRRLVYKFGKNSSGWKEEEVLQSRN
# Outline: as §1
# [17] = molecular target: ETV1 (Homo sapiens, UniProt P50549 1-477)
# Outline: as §1
# Chain of ETV5 (P41161 whole entry): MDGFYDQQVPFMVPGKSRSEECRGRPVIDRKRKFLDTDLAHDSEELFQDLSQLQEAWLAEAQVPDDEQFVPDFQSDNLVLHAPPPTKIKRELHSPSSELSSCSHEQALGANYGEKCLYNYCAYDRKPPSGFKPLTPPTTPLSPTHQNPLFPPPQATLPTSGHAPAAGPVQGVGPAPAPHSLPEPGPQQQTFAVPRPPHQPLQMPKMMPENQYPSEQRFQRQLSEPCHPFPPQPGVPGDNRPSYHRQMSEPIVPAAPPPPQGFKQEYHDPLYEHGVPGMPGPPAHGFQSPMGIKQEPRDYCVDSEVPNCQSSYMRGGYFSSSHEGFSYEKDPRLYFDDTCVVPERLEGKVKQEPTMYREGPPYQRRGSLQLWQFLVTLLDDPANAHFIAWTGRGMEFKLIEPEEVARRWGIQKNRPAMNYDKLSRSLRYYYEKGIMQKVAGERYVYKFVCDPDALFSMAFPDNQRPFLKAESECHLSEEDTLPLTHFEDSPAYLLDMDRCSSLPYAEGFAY
# Chain of ETV1 (P50549 whole entry): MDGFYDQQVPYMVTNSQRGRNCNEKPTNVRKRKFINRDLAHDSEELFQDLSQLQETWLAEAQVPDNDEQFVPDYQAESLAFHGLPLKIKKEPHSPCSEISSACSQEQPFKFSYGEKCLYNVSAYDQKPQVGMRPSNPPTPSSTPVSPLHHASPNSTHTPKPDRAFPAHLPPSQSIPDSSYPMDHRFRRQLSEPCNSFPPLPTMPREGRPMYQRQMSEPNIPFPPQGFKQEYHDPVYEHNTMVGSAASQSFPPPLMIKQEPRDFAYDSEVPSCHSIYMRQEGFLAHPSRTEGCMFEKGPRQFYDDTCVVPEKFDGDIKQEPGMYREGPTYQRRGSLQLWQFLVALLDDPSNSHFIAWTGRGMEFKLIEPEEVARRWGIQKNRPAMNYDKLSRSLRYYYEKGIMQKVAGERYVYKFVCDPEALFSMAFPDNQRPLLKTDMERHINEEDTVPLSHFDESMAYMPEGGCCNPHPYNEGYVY
# Chain of ELF4 (Q99607 whole entry): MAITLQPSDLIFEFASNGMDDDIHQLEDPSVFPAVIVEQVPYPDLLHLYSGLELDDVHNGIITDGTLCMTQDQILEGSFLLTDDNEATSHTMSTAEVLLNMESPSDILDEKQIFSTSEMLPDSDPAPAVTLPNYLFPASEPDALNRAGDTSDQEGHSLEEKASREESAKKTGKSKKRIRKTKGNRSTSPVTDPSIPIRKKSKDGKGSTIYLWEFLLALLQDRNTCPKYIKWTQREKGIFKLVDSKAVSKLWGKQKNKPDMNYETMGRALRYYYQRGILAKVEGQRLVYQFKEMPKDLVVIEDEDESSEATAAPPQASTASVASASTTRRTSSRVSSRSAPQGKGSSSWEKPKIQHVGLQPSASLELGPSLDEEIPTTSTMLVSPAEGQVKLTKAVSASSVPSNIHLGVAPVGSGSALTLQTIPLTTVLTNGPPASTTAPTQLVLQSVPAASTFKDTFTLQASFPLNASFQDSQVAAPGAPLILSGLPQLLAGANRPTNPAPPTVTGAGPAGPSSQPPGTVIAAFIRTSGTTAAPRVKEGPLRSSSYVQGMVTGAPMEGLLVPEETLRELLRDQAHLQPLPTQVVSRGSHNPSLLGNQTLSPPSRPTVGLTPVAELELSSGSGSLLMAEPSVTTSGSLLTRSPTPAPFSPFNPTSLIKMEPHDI
# Chain of SPIB (Q01892 whole entry): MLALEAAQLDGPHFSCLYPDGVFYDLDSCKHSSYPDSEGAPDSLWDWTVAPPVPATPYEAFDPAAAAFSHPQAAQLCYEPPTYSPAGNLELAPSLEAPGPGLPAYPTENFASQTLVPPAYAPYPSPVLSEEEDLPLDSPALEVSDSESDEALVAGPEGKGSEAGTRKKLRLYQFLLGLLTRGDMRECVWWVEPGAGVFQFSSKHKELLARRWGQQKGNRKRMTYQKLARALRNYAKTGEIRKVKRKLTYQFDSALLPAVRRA
# Chain of ELF1 (P32519 whole entry): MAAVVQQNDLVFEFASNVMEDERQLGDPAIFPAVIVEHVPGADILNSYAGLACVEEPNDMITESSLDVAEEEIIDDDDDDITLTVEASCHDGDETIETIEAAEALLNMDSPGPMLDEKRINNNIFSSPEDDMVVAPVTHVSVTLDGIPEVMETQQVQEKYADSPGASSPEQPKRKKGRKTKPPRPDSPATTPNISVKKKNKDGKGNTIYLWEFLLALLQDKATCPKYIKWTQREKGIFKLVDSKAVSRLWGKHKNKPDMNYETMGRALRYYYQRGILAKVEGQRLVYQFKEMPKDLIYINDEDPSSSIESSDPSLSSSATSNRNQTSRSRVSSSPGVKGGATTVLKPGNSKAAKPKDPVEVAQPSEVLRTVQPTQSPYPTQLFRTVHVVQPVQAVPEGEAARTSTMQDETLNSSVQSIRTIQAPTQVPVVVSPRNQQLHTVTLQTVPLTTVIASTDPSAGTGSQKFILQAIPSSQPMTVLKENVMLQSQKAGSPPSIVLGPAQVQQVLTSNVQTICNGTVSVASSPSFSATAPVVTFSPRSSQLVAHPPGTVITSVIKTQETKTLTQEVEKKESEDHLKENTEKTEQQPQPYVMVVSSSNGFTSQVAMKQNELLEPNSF
Sequence,binding signal [1],binding signal [2],binding signal [3],binding signal [4],binding signal [5],binding signal [6],binding signal [7],binding signal [8],binding signal [9],binding signal [10],binding signal [11],binding signal [12],binding signal [13],binding signal [14],binding signal [15],binding signal [16],binding signal [17]
CATGGT,"1.25 fold enrichment (6-mer frequency, TF over GST control)","1.29 fold enrichment (6-mer frequency, TF over GST control)","1.29 fold enrichment (6-mer frequency, TF over GST control)","1.38 fold enrichment (6-mer frequency, TF over GST control)","1.21 fold enrichment (6-mer frequency, TF over GST control)","1.22 fold enrichment (6-mer frequency, TF over GST control)","1.27 fold enrichment (6-mer frequency, TF over GST control)","1.26 fold enrichment (6-mer frequency, TF over GST control)","1.3 fold enrichment (6-mer frequency, TF over GST control)","1.08 fold enrichment (6-mer frequency, TF over GST control)","1.24 fold enrichment (6-mer frequency, TF over GST control)","1.39 fold enrichment (6-mer frequency, TF over GST control)","1.32 fold enrichment (6-mer frequency, TF over GST control)","1.32 fold enrichment (6-mer frequency, TF over GST control)","1.13 fold enrichment (6-mer frequency, TF over GST control)","1.35 fold enrichment (6-mer frequency, TF over GST control)","1.29 fold enrichment (6-mer frequency, TF over GST control)"
GTCCTT,"1.16 fold enrichment (6-mer frequency, TF over GST control)","1.2 fold enrichment (6-mer frequency, TF over GST control)","1.28 fold enrichment (6-mer frequency, TF over GST control)","1.22 fold enrichment (6-mer frequency, TF over GST control)","1.26 fold enrichment (6-mer frequency, TF over GST control)","1.28 fold enrichment (6-mer frequency, TF over GST control)","1.29 fold enrichment (6-mer frequency, TF over GST control)","1.34 fold enrichment (6-mer frequency, TF over GST control)","1.25 fold enrichment (6-mer frequency, TF over GST control)","1.29 fold enrichment (6-mer frequency, TF over GST control)","1.19 fold enrichment (6-mer frequency, TF over GST control)","1.23 fold enrichment (6-mer frequency, TF over GST control)","1.21 fold enrichment (6-mer frequency, TF over GST control)","1.15 fold enrichment (6-mer frequency, TF over GST control)","1.31 fold enrichment (6-mer frequency, TF over GST control)","1.16 fold enrichment (6-mer frequency, TF over GST control)","1.13 fold enrichment (6-mer frequency, TF over GST control)"
GGACAT,"1.19 fold enrichment (6-mer frequency, TF over GST control)","1.19 fold enrichment (6-mer frequency, TF over GST control)","1.24 fold enrichment (6-mer frequency, TF over GST control)","1.24 fold enrichment (6-mer frequency, TF over GST control)","1.19 fold enrichment (6-mer frequency, TF over GST control)","1.19 fold enrichment (6-mer frequency, TF over GST control)","1.13 fold enrichment (6-mer frequency, TF over GST control)","1.14 fold enrichment (6-mer frequency, TF over GST control)","1.19 fold enrichment (6-mer frequency, TF over GST control)","1.56 fold enrichment (6-mer frequency, TF over GST control)","1.18 fold enrichment (6-mer frequency, TF over GST control)","1.28 fold enrichment (6-mer frequency, TF over GST control)","1.11 fold enrichment (6-mer frequency, TF over GST control)","1.07 fold enrichment (6-mer frequency, TF over GST control)","1.16 fold enrichment (6-mer frequency, TF over GST control)","1.24 fold enrichment (6-mer frequency, TF over GST control)","1.23 fold enrichment (6-mer frequency, TF over GST control)"
